LANA DNA inh: blocks KSHV LANA C-terminal domain binding to DNA; MBP-C-LANA/FAM-LBS DNA binding, fluorescence polarization; inhibition, % at 9 µM; 340,000 compounds, 0.078% hits; AID 504423;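 active means highest replicate inhibition at or above 60% at 9 µM, even if other replicates fall short; inactive means all replicates below 60% inhibition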;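 further: 0% = neutral control wells and 100% = 4 µM acridine orange control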
LANA-H2A inh: blocks KSHV LANA binding to histone H2A/H2B. Q9QR71. cell-free LANA-H2A/H2B peptide, fluorescence polarization. inhibition, % (test concentration not listed). 320,000 compounds, 0.6% hits. AID 2629; in the data active means inhibition mostly above about 10%, no sharp cut-off; inactive means mostly below about 6.7%
Keap1-Nrf2 PPI: disrupts human Keap1 binding to Nrf2 peptide | AID 504523 | inhibition, % at 9.4 µM | 340,000 compounds, 0.15% hits | Keap1 Kelch-Nrf2 peptide fluorescence polarization, 1536-well | Q14145; in the data active means inhibition above about 12%;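 further: human Keap1 Kelch domain with fluorescein labeled Nrf2 9mer peptide probe; 0% = neutral control wells and 100% = peptide positive control; higher means more block of Keap1 binding to Nrf2 peptide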
Target sequence (Q14145 whole entry, looked up, the tested form may be a part): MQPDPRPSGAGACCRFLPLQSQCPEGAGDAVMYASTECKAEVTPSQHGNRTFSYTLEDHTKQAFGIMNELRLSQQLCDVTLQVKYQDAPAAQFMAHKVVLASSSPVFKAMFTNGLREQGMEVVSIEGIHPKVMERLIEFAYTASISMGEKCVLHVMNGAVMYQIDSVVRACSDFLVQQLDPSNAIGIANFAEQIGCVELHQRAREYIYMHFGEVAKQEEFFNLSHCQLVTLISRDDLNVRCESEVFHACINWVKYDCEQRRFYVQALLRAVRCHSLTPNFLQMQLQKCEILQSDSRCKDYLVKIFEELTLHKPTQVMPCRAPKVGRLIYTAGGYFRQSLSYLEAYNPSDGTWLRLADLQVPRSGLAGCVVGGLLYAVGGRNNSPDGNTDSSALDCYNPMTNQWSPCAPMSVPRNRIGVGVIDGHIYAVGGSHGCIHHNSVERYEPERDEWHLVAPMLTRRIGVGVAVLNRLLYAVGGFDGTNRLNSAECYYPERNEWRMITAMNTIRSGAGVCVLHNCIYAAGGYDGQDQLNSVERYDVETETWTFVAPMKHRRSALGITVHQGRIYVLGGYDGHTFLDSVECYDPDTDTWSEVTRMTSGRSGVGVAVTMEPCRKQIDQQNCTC
RTF Ca sens act: cardiac RTF calcium sensitization | AID 493008 | 340,000 compounds, 0.24% hits | IANBD-labeled TnC RTF fluorescence at EC20 calcium; 0% EC20 calcium, 100% full calcium | activation, % at 7.2 µM | P19429+P45379;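 active means activation above the mean over all tested compounds plus 3 SD, cut at about 30% in these data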;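 further: rise in fluorescence read as greater calcium sensitivity of cardiac thin filaments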
RTF Ca sens inh: cardiac RTF calcium desensitization; 340,000 compounds, 0.12% hits; IANBD-labeled cardiac RTF, Ca2+ fluorescence; AID 493244; P19429+P45379; inhibition, % at 7.15 µM;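 active means inhibition above the mean inhibition of all tested compounds plus 3 SD, cut at about 17% in these data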;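 further: assay run at fixed EC70 calcium of 1.6 mM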
Numbers without * were called inactive; . = not tested or not shown; + = active, no number. Compounds with a hit are over-represented: about 1% of the library has one in this group of screens.

SMILES | LANA DNA inh | LANA-H2A inh | Keap1-Nrf2 PPI | RTF Ca sens act | RTF Ca sens inh
N#C/C(=C/c1ccc(N2CCOCC2)o1)c1nc2ccccc2[nH]1 | -26.0 | -50.6 | -116.2 | 244.0* | -194.9
Cc1ccc(C)c(S(=O)(=O)NCc2ccc(C(=O)N3CCC(Cc4ccccc4)CC3)cc2)c1 | -1.2 | -2.1 | -3.5 | -2.6 | -4.2
CCC(/C=C1\Oc2ccc(OC)cc2N1C)=C\c1sc2ccccc2[n+]1CCCS(=O)(=O)[O-] | 0.9 | . | -1.7 | 76.8* | -11.0
O=C(COc1ccccc1)NCC(=O)N1CCCCCC1 | -0.6 | 50.3* | -1.3 | 4.2 | -11.8
COc1ccc(CNC(=O)c2ccc(CS(=O)Cc3ccc(Cl)cc3)o2)cc1 (stereo not given) | 1.1 | 3.1 | -0.6 | -2.3 | 2.5
O=C(O)C1C2CCC(O2)C1C(=O)Nc1ccc(Br)cc1F (stereo not given) | -0.2 | -5.2 | -3.8 | -5.0 | -3.8
Cc1cccc(N2CCN(c3nnnn3-c3ccccc3)CC2C)c1 (stereo not given) | -1.3 | 3.4 | 0.3 | 3.6 | -14.6
CN1CC=C2C(C#N)=C(N)C(C#N)(C#N)C(c3cccc(Cl)c3Cl)C2C1 (stereo not given) | 11.9 | 6.7 | -0.5 | 12.7 | -31.2
CN(C)c1ccc(/C=C2/C[N+](C)(C)C/C(=C/c3ccc(N(C)C)cc3)C2=O)cc1 | -11.4 | . | -48.8 | -0.8 | -3.8
COc1ccc(Cc2nc3c([nH]2)c(=O)n(C)c(=O)n3C)cc1OC | 0.0 | . | -4.4 | 0.2 | -0.5
c1ccc(Nc2cccc3c(Nc4ccccc4)cccc23)cc1 | -0.9 | 5.1 | 5.9 | -6.3 | -7.6
CCCCc1ccc(Nc2nc(N3CCOCC3)nc(N3CCOCC3)n2)cc1 | -0.1 | 21.0* | -0.4 | -6.9 | -6.7
O=C(c1coc(=O)c(Br)c1)N1CCC(C(O)(c2ccccc2)c2ccccc2)CC1 | 0.0 | 0.7 | -0.2 | 3.6 | -2.5
Cc1cc(C(=O)OCC(=O)NCc2ccco2)c(C)n1-c1ccc(F)cc1 | 0.2 | 44.8* | -5.5 | -5.6 | -2.2
S=C(NCc1ccccc1)N/N=C/c1cccs1 | -1.2 | 12.6* | 1.5 | -7.2 | 3.5
COc1cccc(C2CC(c3ccc(Cl)cc3)n3nc(N)nc3N2)c1 (stereo not given) | -1.1 | + | -0.9 | -7.3 | -3.6
COc1ccc(NC(=O)C2CCCN(S(=O)(=O)c3cccs3)C2)cc1OC (stereo not given) | 2.2 | 1.4 | -3.0 | 11.2 | -6.0
CC(Sc1ncccn1)C(=O)NC1(C#N)CCCCC1 (stereo not given) | 1.4 | 18.0* | -4.1 | 4.2 | 2.8
O=S(=O)(Nc1ncccn1)c1ccc(NC(=S)Nc2cccc(Cl)c2)cc1 | . | 0.8 | . | . | .
COc1ccc(NC(=O)C(=O)N/N=C(\C)CC(=O)Nc2ccccn2)c(OC)c1 | 1.0 | 2.7 | 5.1 | 3.3 | -4.8
CC(NCC(=O)NCC(=O)Nc1ccc(F)cc1)c1cccc(C(F)(F)F)c1 (stereo not given) | -2.4 | -0.7 | -5.2 | 1.0 | -2.8
CC1(C)CNC(=O)CC(C)(C)N1 | -1.6 | 43.4* | -1.8 | -4.1 | -11.5
CCCC1OC23CCCCC2C(C#N)(C(=N)O3)C1(C#N)C#N (stereo not given) | 35.5 | -0.7 | 6.5 | 14.2 | -14.7
CNc1nnc(SCC(=O)N2c3ccccc3NC(=O)CC2C)s1 (stereo not given) | 0.7 | + | 1.3 | -6.6 | 4.4
COc1ccc(C(=O)Nc2nnc(S(=O)(=O)Cc3ccc(F)cc3)s2)cc1 | 0.0 | 17.9* | 2.0 | -7.7 | -2.3
SMILES | LANA DNA inh | LANA-H2A inh | Keap1-Nrf2 PPI | RTF Ca sens act | RTF Ca sens inh
CCN(CC)C(=O)CSc1nc2ccccc2c(=O)n1-c1cccc(OC)c1 | 0.3 | 0.2 | -2.0 | -3.2 | -0.5
CN1CCN(S(=O)(=O)NC[C@H]2O[C@@H](n3cnc4c(N)ncnc43)[C@H](O)[C@@H]2O)CC1 | -0.8 | . | 5.4 | -8.4 | -4.6
Cc1cc(C)cc(NS(=O)(=O)c2ccc3c(c2)C(C)(C)C(=O)N3C)c1 | -1.2 | 11.4* | 2.5 | 4.4 | 1.1
Cc1csc2ncnc(NNC(=O)c3ccc(Cl)cc3)c12 | -0.3 | 3.6 | -3.1 | 1.6 | -1.8
CCn1c(CN2CCOCC2)nnc1SCC(=O)Nc1ccc(C)cc1 | -1.3 | -0.2 | -1.4 | -2.7 | -1.2
Cc1cccc(-n2nnnc2SCC(=O)NCC2(N3CCOCC3)CCCCC2)c1C | -0.1 | + | -5.4 | -0.2 | -4.1
COc1ccc(CN(C(=O)c2cc3ccccc3oc2=O)C2CCS(=O)(=O)C2)cc1OC (stereo not given) | 0.0 | -0.7 | 0.8 | -5.9 | -6.7
CC(C)[C@H](NC(=O)c1c(F)cccc1F)C(=O)OCC(=O)NC(=O)NC1CCCC1 | -0.4 | 14.0* | -4.2 | -0.9 | 4.8
CCSc1cc(N2CCCC2)nc(-c2ccc(C)cc2)n1 | -0.8 | -0.2 | -2.2 | 0.5 | -3.9
CCOC(=O)C1(Cc2ccccc2)CCN(Cc2cccn2-c2nccs2)CC1 | -2.9 | 14.3* | 0.1 | -6.6 | -5.3
CN(C)S(=O)(=O)c1ccc(C(=O)NCc2nc3ccccc3s2)cc1 | -1.6 | 14.7* | -3.9 | -2.3 | -26.4
N#CC1(Nc2ccc([N+](=O)[O-])cc2)CCCC1 | -1.4 | . | -5.7 | -6.1 | -8.7
O=C(O)COc1ccccc1/C=N/NC(=O)CSc1nc2ccccc2c(=O)n1-c1ccccc1 | -2.6 | 4.1 | -2.5 | -0.4 | -11.5
O=C(COC(=O)c1ccc(F)cc1Cl)NC1CCS(=O)(=O)C1 (stereo not given) | 0.1 | . | 5.0 | -0.1 | -5.7
O=C(Nc1nncs1)c1cc(-c2ccco2)nc2ccccc12 | 2.5 | 3.4 | 1.8 | -5.1 | 1.0
COc1ccc2[nH]cc(CC(=O)O)c2c1 | 0.0 | -2.5 | -1.8 | -0.5 | 1.4
COc1cccc(NC(=O)C2CC(=O)OC23CCOC(C)(C)C3)c1 (stereo not given) | -7.5 | 13.1* | 0.3 | 1.2 | -18.6
CCn1c(SCC(=O)NCc2ccccc2)nnc1-c1cccnc1 | 0.0 | -6.8 | 3.0 | -2.4 | -0.1
COC(=O)c1[nH]c2ccc(F)cc2c1NC(=O)C1=COCCO1 | -0.9 | 11.5* | -0.1 | 0.3 | -0.1
CCOC(=O)C1(CCCc2ccccc2)CCN(CCCn2cccn2)CC1 | 0.6 | -2.0 | 1.4 | -1.6 | 9.8
O=C(/C=C/Nc1ccc(S(=O)(=O)Nc2ncccn2)cc1)c1ccc(Cl)c(Cl)c1 | 20.2 | -0.2 | 15.5* | 3.0 | 4.0
CC1=CC2=NC(=O)/C(=C/c3coc4ccc(Cl)cc4c3=O)C(=N)N2O1 | -9.1 | -16.3 | -61.5 | 58.3* | -71.9
COc1cc(/C=C(\C#N)c2nc3ccccc3[nH]2)cc(OC)c1O | -40.3 | -15.0 | -52.3 | 32.3* | -46.5
Cc1ccc(N=C2NC(=O)/C(=C/c3cn(C)c4ccccc34)S2)cc1C | 1.4 | -11.9 | -6.2 | 69.2* | -43.8
O=C(CC1C(=O)NCCN1Cc1ccccc1C(F)(F)F)NC1CCC1 (stereo not given) | 1.8 | 181.1* | -0.5 | 3.7 | -6.3

Screens deposited in PubChem BioAssay by several laboratories.
